Screening results: PubChem BioAssay, National Center for Advancing Translational Sciences (NCATS)
LmPK inhibitor: blocks Leishmania mexicana pyruvate kinase activity. Q27686. purified LmPK, Kinase-Glo ATP luminescence, 1 h. Potency, µM (titrated, usually from 57.5 µM), without a hit: top-dose activity change, negative = inhibition, hits mostly inhibitors. 290,000 tested, 0.37% active; further: potency means the concentration at half of the fitted maximal effect; on the % scale 0 is the no-effect control and ±100 the full control effect
Target sequence (Q27686 whole entry, looked up): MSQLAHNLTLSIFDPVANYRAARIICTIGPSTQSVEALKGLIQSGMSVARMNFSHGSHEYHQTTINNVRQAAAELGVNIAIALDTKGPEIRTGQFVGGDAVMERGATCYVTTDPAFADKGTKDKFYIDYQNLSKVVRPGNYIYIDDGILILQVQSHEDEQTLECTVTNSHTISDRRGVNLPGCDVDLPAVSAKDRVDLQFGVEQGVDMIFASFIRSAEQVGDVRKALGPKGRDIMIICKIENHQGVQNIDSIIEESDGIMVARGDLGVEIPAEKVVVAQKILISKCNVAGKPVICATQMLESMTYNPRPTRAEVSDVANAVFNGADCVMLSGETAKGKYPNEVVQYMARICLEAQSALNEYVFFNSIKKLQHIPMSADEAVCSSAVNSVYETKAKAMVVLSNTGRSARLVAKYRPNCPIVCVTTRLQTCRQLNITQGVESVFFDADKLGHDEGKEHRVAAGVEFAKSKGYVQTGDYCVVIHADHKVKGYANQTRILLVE
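qHTS format; LmPK 0.1 nM; substrates PEP 0.5 mM and ADP 0.1 mM. One-hour room-temperature incubation, then coupled luciferase luminescence; 0.5 nM enzyme wells mark activation.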
Shiga inhibitor: inhibitors of Shiga toxin in Vero cells. Vero cells, Shiga toxin protein synthesis inhibition reporter. inhibition, % at 38.7 µM. AID 2315. 290,000 tested, 9.2% active; in the data active means inhibition mostly above about 28%, no sharp cut-off; inactive means mostly below about 43%; further: 0% is about no effect
Sm TGR block: blocks Schistosoma mansoni thioredoxin glutathione reductase; Q962Y6; Potency, µM (series often up to 114 µM), for the others: at the top dose activity change, negative = inhibition, actives largely listed as inhibitors; purified TGR, DTNB reduction, TNB absorbance 405 nm; AID 485364; 360,000 tested, 3% active; further: potency means the concentration at half of the fitted maximal effect; on the % scale 0 is the no-effect control and ±100 the full control effect; nearly all actives have a fitted effect of over 60% in size
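TGR 20 nM + NADPH 100 uM (dispensed conc.), cpd preinc 15 min RT; start with NADPH (500 uM addition) then DTNB (15 mM addition). Kinetic TNB absorbance, 405 nm filter. Four-parameter Hill fit across titration.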
CHX counter: affects cycloheximide protein synthesis inhibition readout, counter-screen; cell reporter, cycloheximide protein synthesis inhibition counterscreen; max response, %; 300,000 tested, 12% active; AID 2314; in the data active means max response mostly above about 13%, no sharp cut-off; inactive means mostly below about 14%; further: read at 38.3 µM for the half of the compounds with a filed dose; 0% is about no effect
Giardia FBPA inh: blocks Giardia fructose-bisphosphate aldolase activity | A8B2U2 | 290,000 tested, 0.71% active | AID 2451 | purified Giardia FBPA | Potency, µM (titrated, usually from 59.6 µM), for the others: top-dose activity, negative = inhibition, actives largely listed as inhibitors; further: potency means the concentration at half of the fitted maximal effect; on the % scale 0 is the no-effect control and ±100 the full control effect; nearly all actives have a fitted effect of over 55% in size
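Giardia FBPA (40 nM reagent) was preincubated 10 min at RT with compound (up to 57.5 uM final), then substrate plus GAPDH/TPI/NAD/arsenate coupling system with diaphorase/resazurin was added; resorufin fluorescence (525/598 nm) was read after 20 min.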
TbPYK inhibitor: T. brucei pyruvate kinase inhibition | TbPYK enzyme, Kinase-Glo Plus ATP luminescence, 45 min | Potency, µM (doses to about 76.8 µM), inactives show at the top dose activity, negative = inhibition, actives largely listed as inhibitors | 410,000 tested, 0.12% active | AID 624173; further: potency means the concentration at half of the fitted maximal effect; on the % scale 0 is the no-effect control and ±100 the full control effect; nearly all actives have a fitted effect of over 50% in size
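Assay buffer: 50 mM TEA pH 7.2, 100 mM KCl, 10 mM MgCl2, 0.05% BSA, 0.01% Tween-20. Pyruvate kinase from T. brucei plus substrate met compound, then ADP (130 uM final). Luminescence was read post 45 min RT.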
* hit, by the source's call; ? = inconclusive; nt = no result shown; + = active, no number; [ ] = remark or other dose. The sample as a whole holds a higher share of hits than the screen did. Unless noted, the call rests on the fitted dose curve; in most records, active means well fitted curve in the direction sought with a large enough effect; inconclusive means small, poorly fitted or top-dose-only effect, or another doubt; inactive means no such curve, though single readings can be large; an effect the other way counts as inactive or inconclusive.

SMILES	LmPK inhibitor	Shiga inhibitor	Sm TGR block	CHX counter	Giardia FBPA inh	TbPYK inhibitor
COC(=O)Cc1[nH]n(-c2ccccc2)c(=O)c1C(C)=Nc1ccccc1	1%	15	1%	5	-18%	6%
CCOc1ccccc1NC(=O)N(C)CCc1c(C)nn(CC)c1C	nt	nt	-7%	nt	nt	0%
CCc1nc2ccc(C(=O)NCCc3ccco3)cc2nc1CC	4%	65*	-27%	45*	-2%	-6%
CCc1nn(CC(=O)Nc2ccc(NC(C)=O)cc2)c(=O)c2cc3sccc3n12	nt	nt	6%	nt	nt	-1%
N#Cc1ccc(CSc2nc3c(c(=O)[nH]2)CCCC3)cc1	nt	nt	-1%	nt	nt	4%
CCOC(=O)N1CCN(C(=O)CSCC(=O)N=c2sc3cc(OC)ccc3n2C)CC1	nt	nt	nt	nt	nt	-5%
COc1ccc(/C=C/C(=O)Nc2ccc3nc4c(c(Nc5ccc(OC)c(OC)c5)c3c2)CCCC4)cc1	nt	nt	-11%	nt	nt	2%
COC(=O)c1ccc(CSc2nc3ccc(C)cc3[nH]2)o1	1%	37*	-3%	27*	-13%	-16%
COC(=O)C1CCN(C(=O)CSc2nc3ccc(OC)cc3[nH]2)CC1	-7%	-9	-16%	4	-2%	-2%
O=C(NCC1COc2ccccc2O1)c1ccco1 (configuration not stated)	7%	-4	-9%	1	-1%	4%
CCCCCCCCCCCCCC(=O)OCC(COP(=O)([O-])OCC[N+](C)(C)C)OC(=O)CCCCCCCCCCCCC (configuration not stated)	nt	nt	nt	nt	nt	0%
CC1(C)CC(=O)C=C(Nc2ccc3c(c2)OCCO3)C1	5%	50	2%	52*	0%	7%
CCCc1cc(-c2nc(-c3ccc(Br)cc3)cs2)ccn1	0%	4	2%	22*	-4%	-8%
Cc1cccc2c1-c1sc(C(=O)N3CCCCC3)cc1CO2	3%	41*	0%	30*	0%	-2%
COc1ccc(CNC(=O)Cn2c(-c3ccccc3)cc(C(C)=O)c2C)cc1OC	nt	nt	-2%	nt	nt	2%
CC(C)Oc1ccc(CNC(=O)c2sc3ncccc3c2-n2cccc2)cc1	nt	nt	1%	nt	nt	-2%
O=C(COc1ccccc1Cl)NC(=S)Nc1ccccc1N1CCCC1	0%	24	-12%	2	-5%	2%
CCc1ccc(NC(=O)N(C2CCCCC2)C(C)c2cccnc2)cc1 (configuration not stated)	-2%	80	0%	33*	0%	5%
Cc1ccc(OCC(=O)Nc2ccccc2[N+](=O)[O-])c(Br)c1	0%	122*	-1%	42*	8%	9%
Cc1cccc(NC(=S)NC(=O)Cc2ccccc2)c1C	-5%	15*	?	8	-5%	-1%
CC(C)CNC(=O)c1cc(-c2ccc3c(c2)OCO3)on1	-3%	74*	3%	39*	10%	-2%
Fc1ccc(CNCc2ccccc2Cl)cc1	0%	24	1%	14	?	6%
O=C(O)c1ccccc1N/N=C/c1cc(Br)cc(Br)c1O	6%	127*	-18%	37*	17%	-4%
NC(=O)Nc1cc(-c2cccc(F)c2)sc1C(=O)N[C@H]1CCCNC1	nt	nt	nt	nt	nt	0%
O=C(CNC(=O)c1ccccc1F)N/N=C/c1ccc2c(c1)OCO2	0%	55*	0%	45*	-3%	1%
SMILES	LmPK inhibitor	Shiga inhibitor	Sm TGR block	CHX counter	Giardia FBPA inh	TbPYK inhibitor
CCOC(=O)c1sc(=S)n(-c2ccc(F)c(F)c2)c1N	5%	12	2%	-2	2%	-28%
C[C@H]1CN([C@@H](C)CO)C(=O)CCCn2nncc2CO[C@H]1CN(C)C(=O)Nc1cccc(Oc2ccccn2)c1	nt	nt	nt	nt	nt	-9%
COC(=O)c1sccc1NC(=O)Nc1ccc(C(C)=O)cc1	-25%	53*	4%	45*	nt	-16%
Cc1cc(NC(c2nnc(-c3ccccc3)o2)c2ccccc2F)ccc1Br (configuration not stated)	nt	nt	4%	nt	nt	0%
Cc1c(C)n2c(SCC(=O)N3CCN(c4ccccc4)CC3)nnc2[nH]c1=O	nt	nt	1%	nt	nt	-2%
CCC(=O)c1ccc(NC(C)=O)cc1O	1%	22	-22%	2	4%	2%
CCOC(=O)COn1c(=O)c(-c2ccco2)[n+]([O-])c2ccccc21	5%	11	0%	0	-26%	0%
CC(C)(CC(=O)O)CC(=O)N1CCCN(c2nc3ccc(Cl)cc3s2)CC1	2%	67*	-4%	16*	7%	-3%
CCCOc1ccc(CNC(=O)Cn2ncc3ccccc32)cc1	4%	59*	8%	34*	4%	-2%
Oc1ccc(Cl)cc1C=NCCc1ccccc1	-9%	57*	-9%	15*	4%	1%
CC(C)Nc1cc(C(C)(C)C)nc2c(-c3ccccc3)cnn12	-1%	151*	23%	55*	1%	4%
COc1ccc2cc(C(=O)CS(=O)(=O)c3ccccc3)c(=O)oc2c1	-14%	25	-30%	21	nt	-21%
CN1CCc2cccc3c2[C@H]1Cc1ccc(O)c(O)c1-3	5%	-14	nt	-3	?	?
COc1ccc(C(=O)NC(C)C2CC3CCC2C3)cc1 (configuration not stated)	1%	15	1%	11*	2%	-4%
CCOC(=O)c1sc(NC(=O)CCN2C(=O)c3ccccc3C2=O)c(C(=O)OCC)c1C	3%	22	2%	13*	3%	-8%
CCOC(=O)c1c(C)oc2c1cc(NS(=O)(=O)c1ccc(C(=O)O)cc1)c1ccccc12	-3%	15	28µM*	0	?	-11%
O=C(N/N=C/c1ccc([N+](=O)[O-])o1)c1ccc(NS(=O)(=O)c2cccs2)cc1	5%	-9	35µM*	-1	-7%	-6%
COc1ccccc1C1C(C#N)=C(N)Oc2cc(C)n(CCCn3ccnc3)c(=O)c21 (configuration not stated)	1%	-12	50µM*	6	?	6%
O=C(COc1ccccc1)N(Cc1cccnc1)c1nc2c(F)cc(F)cc2s1	nt	nt	-1%	nt	nt	7%[15.4 µM]
CSc1ncccc1C(=O)OCc1ccc([N+](=O)[O-])cc1	-10%	30	-10%	32	4%	-3%
O=C(CSc1ccccc1)NC1CCCCCC1	-4%	118*	-24%	49*	7%	1%
Cc1cc(C)c(NC(=O)c2cc3c(=O)n4ccccc4nc3n2C)c(C)c1	nt	nt	3%	nt	nt	4%
Cc1cc2n(n1)SC(Nc1ccc(F)cc1)N2 (configuration not stated)	2%	41*	?	13*	0%	-20%
O=C(CSc1nc2ccccc2o1)Nc1nc(-c2ccccc2)cs1	2%	111*	-24%	72*	-5%	-12%
O=C(NCC1(c2ccccc2)CCCC1)C(=O)Nc1cccc(Br)c1	nt	nt	2%	nt	nt	-11%
